Measurements published in the supplement of paper PMC6555819.

These sequences were tested on VDR:RXRa (NR concentration 270 nM, RXRa partner concentration 90 nM) (assay: PBM binding z-score (relative to random genomic background probes); higher = stronger binding; sequences stand for … in GC…GCGATTGACAGCGTAGAATGAAGG).
Method: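 Protein-binding microarray (Agilent 4x180K custom design, double-stranded 60-nt probes: 5' GC cap, 34-nt variable region, 24-nt constant primer region; full probe sequence given). Purified or IVT nuclear receptor:RXRα heterodimers (3:1 NR:RXRα, mostly 270:90 nM) or homodimers were incubated for 1 h in PBS with 2% milk and no ligand, then detected with Alexa488 antibodies. Fluorescence from o1-orientation probes (~5 replicates averaged) was converted to z-scores against 500 random hg19 background probes. Variable regions are seed direct-repeat (DR0–DR5) sites, all their single-nucleotide variants and half-site ablations.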

Sequence	PBM binding z-score
TCTTGTAGATCAACAGGAGCTTAAGAAAGATCGA	-0.21
TTACCAAGGTGAAGATCGTTGATCCCTCTGTAGA	-0.031
GCTTCTAGATCAAGGTTAAGAAAGACTAAGCTAA	0.384
TCGAGTAGGTCACCAATGGGGCATTCAGCTTTCT	2.62
TCTATTAGTTGATTAGGGCAACCGTAACAGCGGA	0.769
CGAACTAGGTCATTGACAGGACAGGGAATAGTAA	2.12
GCGACTGGGGCAAAGCAGGTTACCATTAGGTTGG	-0.0809
CGTCCAAGGTCAGCAGGTTAGTGAAAGCGACGTG	4.07
CGTCCAAGGTCTGAGAGGTCAGTGAATGCCGAGT	3.29
CAAACTAGGTCACCGGAATGTCAAAGTCCGCATG	3.06
ACTCGGAGGACAATGGTCAGAGCTACGCCAGTGA	-0.697
TCATATAGGTAAATGCTAGGTGAAGGTCCGATCT	0.873
ATCTCTAGGTAAAGTTCGGTGAAAGATCGATAGA	0.603
CCGACTGGGGCAAAAGGTTACCATAAGCCAGCCC	1.08
ACTCGGAGGACAAAGCTCAGAGCTACGCCAGTGA	-0.859
TCGAGTAGGTTAGGGGGATTCAGAATGGCGTCGA	0.8
AGTCAAAGTTCACTAGGTATCGTAAGATTCAGCT	3.89
CCGACTGGGGCAAGCTTACCATAACGCACAGCCA	-0.753
CGAACTAGGTCATTGACAGGACAGTGCATAGTAA	2.5
TTACCAAGGTGAGCTGAGGTCGTTCATCCAACTC	4.32

Sequence	PBM binding z-score
CCTACTGGGCCACGAAAGATCATTGATTCAGTGA	-0.306
GCTAGCAGGCCATTTGGGTCACGCAATGACGGGC	1.61
ATCTCTAGGTTAGACTCAGTTCAGTGAAGAACGC	1.7
TCATATAGGTAAATGCTAGGCGAAAGTCCGATCT	0.812
CGTCCAAGGTCAAGATCAGTGAAAGAGACTCGAA	3.61
TCATCTAGGTAATACAGGTGAAAGTCGGCATCTA	0.916
GCATACAGGTAATACAAGGTGAAAGTCCGATTGT	0.492
GGAACGAAGGCAAGTTGATAGCAGAGTTTGATGG	-0.696
CCTAATAGTTGACCATAAGGGCAACCGAAGCTCG	0.926
ATCTCTAGGTAAGACTCAGTTCAGTAAAGAACGC	1.12
CGTCGAAGGTCAGAGAGGTCAGTGAATGCCGAGT	7.5
TTGCCTAGGTCATGCGGGCCAGTATAGTGTCGGC	2.8
GGAACGAGGGCATTCGAGCTGATAGCATGGCGAT	0.809
CCTAGTTGGTCAGGACGTCACACACCGGATATGA	0.236
CCTACTGGGCTACGAAAGGTCATTGATTCAGTGA	3.71
CGTCAAAGTTCAACTAAGGGAACGTAAAGCACGC	4.35
TCAGGCAGGTGAAGGTAACTCAGGTACGCAGTCG	0.269
CCTATTAGTTGACCAAAAGGGCAACCGAAGCTCG	0.901
GCGACGGGGGCATCAGCAGGTTACCATAACTTAA	3.67
TCTTGTAGAGCAGCAGGTTAAGAAAGCTGGCCAA	-0.353
